Screens from PubChem.
CDK5 p35 inh = inhibitors of human CDK5/p35 kinase; Q00535+Q15078; Recombinant CDK5/p35, ADP-Glo luminescence, 60 min; inhibition, % at 10 µM; 330,000 tested, 0.01% active; AID 488839;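 active = highest replicate inhibition of at least 50% and at least 75% of replicates reaching 50%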;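 note: plate controls were DMSO neutral control for no effect and GW8510 at 10 µM for full effect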
NSD2 HMT inh = blocks human histone methyltransferase NSD2 | inhibition, % at 12.5 µM | 310,000 tested, 0.54% active | NSD2 peptide methylation, AlphaScreen, 120 min | AID 743445; in the data active = inhibition above about 50%
CASP6 VEID inh = caspase-6 (human) enzyme inhibition. P55212. purified caspase-6, Z-VEID-R110 cleavage fluorescence. inhibition, % at 12.5 µM. 350,000 tested, 0.53% active. AID 686996;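 active = mean inhibition across replicates at least about 35%, with every replicate also reaching that limit, limit read from the data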;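 note: 0% = median of neutral control wells and 100% = no fluorescence left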
Target sequence (P55212 24-179 limits assumed): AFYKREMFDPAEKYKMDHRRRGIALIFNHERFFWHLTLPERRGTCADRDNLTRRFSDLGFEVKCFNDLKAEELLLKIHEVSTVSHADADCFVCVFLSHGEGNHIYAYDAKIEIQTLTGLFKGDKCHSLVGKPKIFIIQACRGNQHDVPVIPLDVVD
Target sequence (P55212 194-293 limits assumed): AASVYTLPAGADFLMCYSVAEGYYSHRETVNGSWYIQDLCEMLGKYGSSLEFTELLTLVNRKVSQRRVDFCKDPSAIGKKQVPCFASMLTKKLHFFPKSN
Glyco luc inh = N-linked glycosylation inhibition; reporter increase, % at 12.5 µM; D54 ERlucT glycosylation luciferase reporter, 24 h; percent of 100 nM tunicamycin response; 360,000 tested, 0.23% active; AID 588692;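 active = mean luciferase reporter signal, scaled so untreated is 0 and the glycosylation-blocking control 100, at or above a set limit in every replicate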;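 note: luciferase carries N-glycosylation sites so blocking glycosylation raises the light; 0% = median of neutral control wells and 100% = median of 100 nM tunicamycin wells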
Mot1-301 SUMO = blocks SUMOylation pathway, rescuing yeast Mot1-301 growth; S. cerevisiae Mot1-301 growth rescue, ATP luminescence, 38.5C; percent above DMSO median, 100 means doubled; growth rescue, % at 18.8 µM; 320,000 tested, 1% active; AID 2716;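 active = every valid replicate shows activation above 250% relative to neutral control wells; inactive = the rest, any valid replicate at or below 250%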;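 note: OY570 slx delta 5 strain wells were the positive control but not used for scaling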
ALR inh = blocks human ALR sulfhydryl oxidase activity | P55789 | purified ALR, DTT oxidation, H2O2 HRP-luminol luminescence | inhibition, % (concentration not given with the values) | 290,000 tested, 3.8% active;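 active = mean replicate inhibition above about 79%, with every replicate also reaching it, limit read from the data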
Target sequence (P55789 whole entry, looked up): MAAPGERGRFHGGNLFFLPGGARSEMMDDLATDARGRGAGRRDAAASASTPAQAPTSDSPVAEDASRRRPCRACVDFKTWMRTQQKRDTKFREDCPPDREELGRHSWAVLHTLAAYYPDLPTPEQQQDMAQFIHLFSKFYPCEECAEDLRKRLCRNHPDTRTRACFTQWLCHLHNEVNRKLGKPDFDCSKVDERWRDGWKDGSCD
Starred values were filed as active, the others as inactive. In the library only some 3.9% were active in any assay of this set; here they are far more common.

CCC(=O)N1CCc2cc(S(=O)(=O)CCC(=O)Nc3nc(C)cs3)ccc21 was read as CDK5 p35 inh 0, Glyco luc inh -1, Mot1-301 SUMO -1 and ALR inh 99*.
C[n+]1c2n(c3ccccc31)N=C(c1ccc(Cl)cc1)CS2 was read as CDK5 p35 inh -1, NSD2 HMT inh 2, Glyco luc inh 22, Mot1-301 SUMO -15 and ALR inh 99*.
CNC[C@H]1Oc2ncc(C#CC3CCCC3)cc2C(=O)N([C@@H](C)CO)C[C@H]1C was read as CASP6 VEID inh 0.
For Cc1ccccc1OCC(=O)NCC(=O)OCC(=O)c1ccc([N+](=O)[O-])cc1 the results were CDK5 p35 inh 1, NSD2 HMT inh 20, CASP6 VEID inh 1, Glyco luc inh 2, Mot1-301 SUMO 7 and ALR inh 97*.
C[C@@H]1CN([C@@H](C)CO)C(=O)c2cc(NC(=O)CCC(F)(F)F)ccc2O[C@@H]1CN(C)S(=O)(=O)c1cn(C)cn1 was read as CASP6 VEID inh 0.
`O=C(COC(=O)c1ccc([N+](=O)[O-])s1)NC(=O)NCc1ccccc1` gave CDK5 p35 inh -1, NSD2 HMT inh 2, CASP6 VEID inh 44*, Glyco luc inh 3, Mot1-301 SUMO -2 and ALR inh -16.
CCOc1ccc(C(=O)CCC(=O)NNC(=O)CCN2CCN(c3ccccc3)CC2)cc1 was read as CDK5 p35 inh 0, NSD2 HMT inh 0, CASP6 VEID inh -3, Glyco luc inh 2, Mot1-301 SUMO -16 and ALR inh 95*.
CC(C)(C)Nc1nc(Cl)nc(N(C#N)CN2C(=O)c3ccccc3S2(=O)=O)n1 was read as CDK5 p35 inh -1, NSD2 HMT inh -1, CASP6 VEID inh 3, Glyco luc inh -1, Mot1-301 SUMO 13 and ALR inh 92*.
`C[C@@H]1CN([C@H](C)CO)C(=O)c2cccc(N(C)C)c2O[C@H]1CN(C)C` gave CASP6 VEID inh 2.
`COc1ccc(S(=O)(=O)CCC(=O)N2CCN(c3ccc(C(C)=O)cc3)CC2)cc1` gave CDK5 p35 inh -3, NSD2 HMT inh 9, CASP6 VEID inh 0, Glyco luc inh -1, Mot1-301 SUMO -11 and ALR inh -4.
`CO[C@H]1CN(C)C(=O)c2ccc(NC(=O)C3CCCC3)cc2OC[C@H](C)N(C)C[C@H]1C` gave CASP6 VEID inh -1.
`C[C@@H]1CCCCO[C@@H](CN(C)C(=O)c2ccncc2)[C@@H](C)CN([C@@H](C)CO)C(=O)c2cc(NS(=O)(=O)c3ccccc3)ccc2O1` gave CASP6 VEID inh -2.
`C[C@@H]1CN([C@@H](C)CO)C(=O)c2cc(C#Cc3cccnc3)cnc2O[C@@H]1CN(C)Cc1ccccc1` gave CASP6 VEID inh 0.
`Cc1nn(C)c(Cl)c1C(=O)NCC(=O)O` gave CDK5 p35 inh 0, NSD2 HMT inh -1, CASP6 VEID inh -5, Glyco luc inh 0, Mot1-301 SUMO 85 and ALR inh -19.
Screening COc1ccc(NC2CCN(C3CC(=O)N(c4ccc(F)c(Cl)c4)C3=O)CC2)cc1 (stereo unspecified) returned CDK5 p35 inh 2, NSD2 HMT inh 4, Glyco luc inh 1, Mot1-301 SUMO 59 and ALR inh 82*.
`Cc1ccc2cc(F)ccc2n1` gave NSD2 HMT inh -5 and CASP6 VEID inh -3.
For CCN(CC)c1ccc(N2C(=O)CSC2=S)cc1 the results were CDK5 p35 inh -1, NSD2 HMT inh 4, Glyco luc inh 4, Mot1-301 SUMO 69 and ALR inh 98*.
CCCOc1ccc(NC(=O)C2CC(=O)N3CCCN=C3S2)cc1 (stereo unspecified) was read as CDK5 p35 inh 0, NSD2 HMT inh 0, Glyco luc inh -1, Mot1-301 SUMO 48 and ALR inh -5.
Screening CN(C)C(=O)c1cccc(-c2ccc([C@@H]3[C@H]4CN(S(C)(=O)=O)CCCCN4[C@H]3CO)cc2)c1 returned CASP6 VEID inh 0.
Screening CCc1cc(=O)[nH]c(SCc2cccnc2)n1 returned CDK5 p35 inh 1, NSD2 HMT inh 0, Glyco luc inh -1, Mot1-301 SUMO -13 and ALR inh 98*.
Screening Cc1ccc(NC(=O)COC(=O)c2ccc(NC(=O)CC#N)cc2)cc1S(=O)(=O)N1CCOCC1 returned CDK5 p35 inh 1, NSD2 HMT inh -1, CASP6 VEID inh -2, Glyco luc inh 1, Mot1-301 SUMO 6 and ALR inh 99*.
CNC[C@H]1OCCCC[C@H](C)Oc2ccc(NS(C)(=O)=O)cc2C(=O)N([C@H](C)CO)C[C@@H]1C was read as CASP6 VEID inh 0.
Cc1noc(C)c1S(=O)(=O)Nc1ccc2c(c1)C(=O)N([C@@H](C)CO)C[C@@H](C)[C@@H](CN(C)Cc1ccc(C(=O)O)cc1)OCCCC[C@@H](C)O2 was read as CASP6 VEID inh 0.
`c1ccc(Nc2cccc(Nc3ccccc3)c2)cc1` gave CDK5 p35 inh -1, NSD2 HMT inh -1, Glyco luc inh 0, Mot1-301 SUMO 14 and ALR inh 98*.
For C=CCn1c(SCC(=O)c2ccc(O)c(O)c2)nnc1-c1cccc(Cl)c1 the results were CDK5 p35 inh 1, CASP6 VEID inh 20, Glyco luc inh -3, Mot1-301 SUMO -7 and ALR inh 98*.
For Cc1ccc(C(=O)NCC(c2ccco2)N2CCc3ccccc32)cc1 (stereo unspecified) the results were CDK5 p35 inh -1, NSD2 HMT inh 7, CASP6 VEID inh -2, Glyco luc inh -3, Mot1-301 SUMO 0 and ALR inh 77*.
For COc1ccc(NC(=O)CCS(=O)(=O)c2ccc(OC)cc2)cc1 the results were CDK5 p35 inh -2, NSD2 HMT inh -1, Mot1-301 SUMO 3 and ALR inh -8.
CC(=O)Oc1cccc2c1C(=O)c1c(OC(C)=O)cc(C(=O)O)cc1C2=O was read as CDK5 p35 inh -2, Glyco luc inh 0 and Mot1-301 SUMO inactive.
`CCn1cc(/C=N\NC(=O)c2ccc(F)cc2)cn1` gave CDK5 p35 inh 1, NSD2 HMT inh -3, Glyco luc inh -1, Mot1-301 SUMO -1 and ALR inh 98*.
For O=C(O)/C=C/C(=O)Nc1ccc(O)cc1 the results were CDK5 p35 inh 0, NSD2 HMT inh -3, CASP6 VEID inh 24, Glyco luc inh 0, Mot1-301 SUMO -8 and ALR inh 98*.
Screening CN1CCN(/N=C/c2nc(-c3cccc([N+](=O)[O-])c3)n3ccccc23)CC1 returned CDK5 p35 inh -8, NSD2 HMT inh 8, CASP6 VEID inh -11, Glyco luc inh 2, Mot1-301 SUMO 5 and ALR inh 99*.
